# CYP2C9 inhib – blocks human cytochrome P450 2C9; P11712; AID 777; inhibition, % at 5 µM; CYP2C9 Supersomes, luciferin-H conversion, luminescence; hit rate 20% among 96,000;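 active means blocking of liver enzyme CYP2C9 beyond about 50% at 5 µM, limit read from the data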
# Target sequence (P11712 whole entry, looked up): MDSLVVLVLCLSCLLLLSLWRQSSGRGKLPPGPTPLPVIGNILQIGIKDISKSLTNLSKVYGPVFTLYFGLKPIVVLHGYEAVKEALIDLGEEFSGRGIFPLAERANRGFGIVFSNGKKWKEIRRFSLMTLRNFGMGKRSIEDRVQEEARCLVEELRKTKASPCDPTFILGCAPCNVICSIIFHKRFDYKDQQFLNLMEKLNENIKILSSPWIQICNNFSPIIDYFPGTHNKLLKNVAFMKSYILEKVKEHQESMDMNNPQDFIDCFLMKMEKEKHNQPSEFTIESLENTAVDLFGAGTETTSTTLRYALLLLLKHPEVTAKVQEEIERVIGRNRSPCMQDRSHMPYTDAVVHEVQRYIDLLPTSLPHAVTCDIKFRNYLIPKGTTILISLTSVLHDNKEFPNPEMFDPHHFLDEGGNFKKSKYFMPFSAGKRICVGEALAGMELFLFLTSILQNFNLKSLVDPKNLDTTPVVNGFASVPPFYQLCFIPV
# CYP2C9 act – CYP2C9 (human) activation | recombinant CYP2C9, luciferin-H conversion, luminescence; active compounds read high; factor 1 = untreated enzyme, 0 = blocked | activation factor at 5 µM | hit rate 1.4% among 96,000 | AID 1024;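 active means activation factor of 2 or more for CYP2C9 at a 5 µM dose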
# Cav3 T inh – inhibitors of human Cav3.2 T-type calcium channel; hit rate 4% among 100,000; Cav3.2-expressing cells, Fluo-4 calcium fluorescence FDSS; active compounds read low; AID 449739; O95180; B-score at 10 µM;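 active means single-dose well whose peak fluorescence ratio is a statistical outlier from its plate by either plate-standardised score or position-corrected B-score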
# CYP2C19 inhib – human CYP2C19 inhibition; P33261; CYP2C19 Supersomes, luciferin-H EGE luminescence, 30 min; inhibition, % at 5 µM; hit rate 21% among 96,000; AID 778;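 active means CYP2C19 inhibition above a set limit at 5 µM in the primary screen, cut at about 50% in these data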
# CYP2C19 activ – cytochrome P450 2C19 (human) activation; recombinant CYP2C19, luciferin-H EGE luminescence; active compounds read high; 0 = fully inhibited enzyme, 1 = untreated enzyme; activation factor at 5 µM; P33261; 96,000 tested, under 10 active; AID 1025;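 active means activation factor of at least 2 at 5 µM in the primary screen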
# Numbers stand for hits; 0 = inactive; - = no result shown. Shown are actives, neighbours in structure and some others; about 27% of the full set was active somewhere.
SMILES,CYP2C9 inhib,CYP2C9 act,Cav3 T inh,CYP2C19 inhib,CYP2C19 activ
O=C1N2CCSC2=NC1(NS(=O)(=O)c1ccccc1)C(F)(F)F (stereo not given),0,0,0,0,0
CCO[C@@H]1OC(C(N)=O)=C[C@H](c2ccccc2)[C@H]1CCCO,-,-,0,-,-
CCOC(=O)c1ccc(N2CSC3=C(C#N)C(c4ccc(OC)cc4OC)CC(=O)N3C2)cc1 (stereo not given),91.3,0,0,51.5,0
CCOc1cc(-c2noc(-c3ccncc3)n2)cc(Br)c1OC,0,0,0,76,0
CCOC(=O)c1[nH]c2ccc(C)cc2c1N=CN(CC)CC,0,0,0,0,0
COC(=O)c1sccc1NC(=O)CSc1nnnn1-c1ccccc1F,0,2.1,0,0,0
COc1ccccc1CNC(=O)c1nn(-c2ccc(C)cc2)c(=O)c2c1c1ccccc1n2C,65,0,0,0,0
Clc1ccc(C(c2nnnn2CCc2ccccc2)N2CCSCC2)cc1 (stereo not given),78.7,0,-6.85,80.0,0
CC(C)(C)c1ccc(C(=O)C=[N+]=[N-])cc1,0,0,0,0,0
CCn1c(C(=O)NCc2cccnc2)cc2sc(Cl)cc21,90,0,-,99,0
CCCCOCCCNc1ncnc2c1[nH]c1ccccc12,65.8,0,-4.68,52.2,0
O=C(CSc1nnnn1-c1ccc2c(c1)OCO2)NCc1cccs1,0,0,0,0,0
CCC(C)NS(=O)(=O)c1ccc(NS(C)(=O)=O)cc1 (stereo not given),0,0,0,0,0
CCCCCCc1nc2ccccc2c(=O)n1NC(=O)c1c(O)c2cccc3c2n(c1=O)CCC3,0,0,-,0,0
C=CCn1c(SCC(=O)Nc2ccccc2)nnc1-c1cccc(S(=O)(=O)N2CCOCC2)c1,55,0,0,66,0
COc1ccc(OCC(=O)NCc2cccnc2)cc1,0,0,0,58,0
COc1ccc(OC)c(S(=O)(=O)N2CCC(C(=O)NCC3CCCO3)CC2)c1 (stereo not given),0,0,0,0,0
CC(=O)c1cc2c(cc1NC(=O)CSc1nc3ccccc3o1)OCO2,0,0,0,0,0
CC1CCCN(C(=O)CCS(=O)(=O)Cc2ccccc2)C1 (stereo not given),0,0,0,0,0
CCOc1cc(NC(=O)CC(C)C)c(OCC)cc1NC(=O)CCn1nnc2ccccc21,0,0,0,0,0
CCCC(C)C(=O)Nc1cccc(NC(C)=O)c1 (stereo not given),0,0,0,0,0
Cc1ccc(C2CC(C(F)(F)F)n3ncc(C(=O)NCc4ccco4)c3N2)cc1 (stereo not given),0,0,-5.8,0,0
COc1ccc2c(c1)C1(Nc3ccccc3C(=O)N1c1ccccc1)C(=O)N2 (stereo not given),87,0,0,0,0
O=C(CN(Cc1ccccc1F)S(=O)(=O)c1ccc(Cl)cc1)NCCCO,0,0,0,54.4,0
COc1ccc(CN(Cc2cc3cc(OC)c(OC)cc3[nH]c2=O)C(=O)NC2CCCCC2)cc1,0,0,0,0,0
SMILES,CYP2C9 inhib,CYP2C9 act,Cav3 T inh,CYP2C19 inhib,CYP2C19 activ
O=[N+]([O-])c1cc(Cl)cc(C2=NCCN2)c1,0,0,0,0,0
CC(C)C1Oc2ccccc2N(CC(=O)N(Cc2ccncc2)Cc2ccco2)C1=O (stereo not given),-,-,0,-,-
COc1ccc(C)cc1N(CC(=O)NC1CCCC1)C(=O)CCC(=O)Nc1cc(C)on1,0,0,0,0,0
Cc1ccc2nc(NC(=O)C3CCCN(S(=O)(=O)c4cnc[nH]4)C3)sc2c1 (stereo not given),51.1,0,0,0,0
COc1ccccc1-c1nnc(N(C)C(=O)C2CCCO2)s1 (stereo not given),0,0,0,0,0
COCc1cc(C)nc(OCC(=O)N/N=C/c2ccc(-c3cc([N+](=O)[O-])ccc3C)o2)c1C#N,0,0,0,0,0
CC(=O)c1cc(C)ccc1OC(=O)CCN1C(=O)C2C3c4ccccc4C(c4ccccc43)C2C1=O (stereo not given),0,0,0,0,0
COC(=O)CSc1nnc(CNc2ccc(Cl)cc2)n1Cc1ccccc1,92,0,0,97,0
Cc1ccccc1OCc1nc(-c2ccccc2)no1,0,0,0,0,0
CC(C)C(NC(=O)OC(C)(C)C)C(=O)N1CCCC1C(=O)NC(Cc1ccccc1)C(N)=O (stereo not given),0,0,0,0,0
COCCCn1c(Cc2csc(Nc3cccc(Cl)c3)n2)nnc1SCC(=O)OC,80.4,0,0,87.3,0
CC(=O)Nc1ccc(S(=O)(=O)Nc2nc(CN3CCOCC3)nc3sc4c(c23)CCCC4)cc1,53.2,0,0,0,0
CCOC(=O)C1=C(C)NC(=O)NC1c1ccccc1Cl (stereo not given),0,0,0,0,0
CC(C)N(Cc1nc(-c2ccccc2)no1)C(=O)C(C)(C)C,0,0,0,52,0
CCCCOC(=O)C1=C(C)NC2=C(C(=O)CCC2)C1c1cc(OC)ccc1OC (stereo not given),84.7,0,-,62.7,0
CNC(=O)CSc1nc(N)c2c3c(sc2n1)CCC3,0,0,0,0,0
O=C1NC(=O)c2c(NC(=O)C3CCCO3)cccc21 (stereo not given),0,0,0,0,0
CCOc1ccccc1C(=O)NCC(=O)OCC(=O)N1C(C)CCCC1C (stereo not given),-,-,0,-,-
C=CC[C@]12C[C@@H](OC)C(=O)C=C1O[C@@H](c1ccc(OC)c(OC)c1)[C@H]2C,-,-,0,-,-
O=C(O)CCCC(=O)Nc1ccccc1C(=O)N1CCCC1,0,0,0,0,0
COC(=O)c1cc(F)c(-n2cncn2)c(F)c1,0,0,0,70,0
CCC(c1c(C)[nH]oc1=O)c1c(C)[nH]oc1=O,0,0,0,0,0
CC1Cc2cc(-c3csc(NC(=O)Cc4cccs4)n3)ccc2N1S(C)(=O)=O (stereo not given),92,0,-,77,0
CCOC(=O)/C=C/c1ccc2c(c1)S(=O)(=O)N(c1cccc(OC)c1)[C@H]2CC(=O)OCC,-,-,0,-,-
O=C1c2ccccc2C(=O)N1n1c(=O)[nH]c2ccccc2c1=O,0,0,0,0,0
SMILES,CYP2C9 inhib,CYP2C9 act,Cav3 T inh,CYP2C19 inhib,CYP2C19 activ
c1ccc(C2CC(c3cccs3)n3nnnc3N2)cc1 (stereo not given),73.6,0,0,83.2,0
O=C(NC(=S)N(Cc1ccccc1)Cc1ccccc1)c1ccccc1F,53,0,-6.2,0,0
CCOc1cccc(NC(=O)c2ccc(S(=O)(=O)N3CCCC3)cc2)c1,-,-,0,-,-
COc1ccc(OC)c(C(=O)CSc2nnc(Cc3cccs3)n2C)c1,0,0,0,89,0
O=C(Nc1cc(Cl)ccc1Cl)C1CC(=O)N(c2ccc(Br)cc2)C1 (stereo not given),0,0,0,0,0
COC(C/C=C\[C@H](O)[C@@H](C)OCc1ccccc1)OC,-,-,0,-,-
CCOC(=O)c1cc(C#N)c(Oc2ccccc2OC)nc1-c1ccccc1,64.4,0,0,0,0
O=S(=O)(c1ccc(Cl)cc1)n1ccc(-c2cccc(OCc3c(F)cccc3Cl)c2)n1,60,0,0,0,0
CN(CC(=O)Nc1ccc2c(c1)OCCO2)S(=O)(=O)c1cccc2cccnc12,94,0,0,78,0
O=C1OCC2OC(O)C(O)C(O)C2OC(=O)c2cc(O)c(O)c(O)c2-c2c(O)c(O)c3oc(=O)c4c(c(O)c(O)c5oc(=O)c2c3c54)-c2c1cc(O)c(O)c2O (stereo not given),-,-,0,-,-
CCOc1cc(S(=O)(=O)NCc2ccccc2)ccc1F,0,0,0,0,0
COc1cc(C2C(C(=O)c3ccco3)=C(O)C(=O)N2c2cc(C)on2)cc(Br)c1O (stereo not given),60,0,0,0,0

# Screening data: PubChem, several laboratories
